ssDAF12 agonist = S. stercoralis DAF-12 nuclear receptor activators, primary screen, cell-based, luminescence, HEK293, GRIP1 co-expression, lit1-tk-luc; HEK293 ssDAF-12/GRIP1 lit1-tk-luc reporter; % of 3 µM dafachronic acid response; Nuclear hormone receptor DAF-12 (Strongyloides stercoralis); 370,000 tested, 1% active; AID 652126, 2013; activation, % at 6.8 µM;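 active = activation above the mean over all tested compounds plus 3 SD, cut at about 0.9% in these data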
hgDAF-12 ag = H. glycines DAF-12 receptor agonists, primary screen, cell-based, luminescence, HEK293, GAL4 fusion, UAS-luciferase; Nuclear hormone receptor DAF-12 (Heterodera glycines), GAL4 fusion; HEK293 GAL4-hgDAF12 UAS-luciferase reporter, agonist luminescence; normalized to butyrate control; activation, % at 6.8 µM; 370,000 tested, 1.8% active; AID 687014, 2013;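 active = activation above a cutoff set at the mean of all screened compounds plus 3 SD, cut at about 10% in these data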
SMARCA2 activ = SMARCA2 (BRM) function activators, primary screen, cell-based, luminescence, high throughput. MG213 cells, MMTV-luciferase reporter, dexamethasone, overnight. activation, % at 9.1 µM. 370,000 tested, 1% active; in the data active = activation above about 7.8%
DAX1 inh-1 = DAX1 (NR0B1) inhibitors, primary screen, cell-based, HEK293, Gal4-DAX1, luciferase luminescence; Nuclear receptor subfamily 0 group B member 1 (Homo sapiens), P51843; HEK293 Gal4-DAX1 luciferase reporter; inhibition, % at 6.75 µM; 340,000 tested, 0.99% active;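 active = inhibition above the mean over all tested compounds plus 3 SD, cut at about 4.2% in these data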;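 note: inhibition shows as a rise in luminescence from relieved DAX1 repression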
Target sequence (P51843 207-470 limits assumed): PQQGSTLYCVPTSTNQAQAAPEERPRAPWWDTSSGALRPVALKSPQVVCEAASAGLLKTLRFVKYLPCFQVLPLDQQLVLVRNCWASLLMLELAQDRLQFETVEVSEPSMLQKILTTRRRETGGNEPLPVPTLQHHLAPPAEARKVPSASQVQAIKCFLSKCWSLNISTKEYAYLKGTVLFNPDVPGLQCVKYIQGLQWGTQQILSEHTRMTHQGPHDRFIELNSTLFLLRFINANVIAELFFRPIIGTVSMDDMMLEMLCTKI
DAX1 inh-2 = DAX1 (NR0B1) inhibitors on StAR promoter, primary screen, cell-based, luminescence, SF-1 (NR5A1), full-length DAX-1 | HEK293T StAR-luciferase reporter, SF-1/DAX-1 repression relief | inhibition, % at 6.8 µM | 370,000 tested, 1.1% active;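 active = inhibition above the mean over all tested compounds plus 3 SD, cut at about 3.6% in these data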;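 note: higher inhibition means more luminescence from relief of DAX-1 repression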
hcDAF-12 act = H. contortus DAF-12 nuclear receptor activators, primary screen, cell-based, luminescence, HEK293, lit1-tk-luc reporter; HEK293 hcDAF-12 lit1-tk-luc reporter; 0% DMSO, 100% Δ7-dafachronic acid; activation, % at 6.8 µM; 370,000 tested, 1.4% active; AID 652067, 2013;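 active = activation above the mean of all tested compounds plus 3 SD, cut at about 5.5% in these data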
DAX1 inh confirm = DAX1 (NR0B1) inhibitors relieving SF-1 repression, confirmation, cell-based, luminescence, HEK293T, full-length DAX-1, SF-1 activated StAR promoter | shares compounds with DAX1 inh-2 | HEK293T StAR-promoter luciferase reporter, SF-1/DAX-1 repression | inhibition, % at 6.8 µM | 2,400 tested, 87% active;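 active = inhibition above the average of every tested compound plus 3 SD, cut at about 3.8% in these data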
SF1 mutant ctr = StAR reporter signal changes without DAX1, counter-screen for DAX1 inhibitor project, cell-based, luminescence, AF-2 mutant SF-1, transactivation; 2,400 tested, 78% active; shares compounds with DAX1 inh-2; inhibition, % at 6.8 µM; HEK293 StAR-luciferase, SF-1 AF2 mutant;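 active = inhibition above the mean of all tested compounds plus 3 SD, cut at about 3% in these data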
Hits are given with their value. Sampled rows, rich in hits. Any-hit rate of the full collection: about 4.8%.

Results for Cc1c(C(=O)N2CCCCC2)oc2ccc(Br)cc12 ?
ssDAF12 agonist: inactive; hgDAF-12 ag: 11; SMARCA2 activ: inactive; DAX1 inh-1: inactive; DAX1 inh-2: 5.5; hcDAF-12 act: inactive; DAX1 inh confirm: 5.8; SF1 mutant ctr: 4.0

How did O=C(NCCOc1ccc(Cl)cc1)c1ccc2c(c1)OCCO2 do in these assays?
ssDAF12 agonist: inactive; hgDAF-12 ag: inactive; SMARCA2 activ: inactive; DAX1 inh-1: inactive; DAX1 inh-2: 5.8; hcDAF-12 act: inactive; DAX1 inh confirm: 7.5; SF1 mutant ctr: 5.4

Results for O=c1n(Cc2ccccc2)nc2n1-c1ccccc1SC2 ?
ssDAF12 agonist: inactive; hgDAF-12 ag: inactive; SMARCA2 activ: inactive; DAX1 inh-1: inactive; DAX1 inh-2: inactive; hcDAF-12 act: inactive

Results for Cc1ccccc1CN1CCCCC(NC(=O)c2ccc(N(C)C)cc2)C1=O (stereo not drawn) ?
ssDAF12 agonist: inactive; hgDAF-12 ag: inactive; SMARCA2 activ: inactive; DAX1 inh-2: inactive; hcDAF-12 act: inactive

How did C/C(=N\NC(=O)c1ccccc1O)c1cccs1 do in these assays?
ssDAF12 agonist: inactive; hgDAF-12 ag: inactive; SMARCA2 activ: inactive; DAX1 inh-1: inactive; DAX1 inh-2: 5.4; hcDAF-12 act: inactive; DAX1 inh confirm: 5.9; SF1 mutant ctr: inactive

Results for Nc1c(C(=O)Nc2ccc3c(c2)OCCO3)nnn1Cc1cccc(Cl)c1 ?
ssDAF12 agonist: inactive; hgDAF-12 ag: inactive; SMARCA2 activ: inactive; DAX1 inh-1: inactive; DAX1 inh-2: 5.2; hcDAF-12 act: inactive; DAX1 inh confirm: 11.0; SF1 mutant ctr: 4.3

Results for COc1ccc(OC)c(CN2CCN(C(=O)CN3C(=O)NC4(CCCC4)C3=O)CC2)c1 ?
ssDAF12 agonist: inactive; hgDAF-12 ag: inactive; SMARCA2 activ: inactive; DAX1 inh-1: inactive; DAX1 inh-2: 4.9; hcDAF-12 act: inactive; DAX1 inh confirm: inactive; SF1 mutant ctr: inactive

Results for C=C(C)CSc1nnc(CCNC(=O)OC(C)(C)C)o1 ?
DAX1 inh-1: inactive

How did CC(C)C1Oc2ccccc2C(=O)N(CC(=O)c2ccc3c(c2)OCCO3)C1=O (stereo not drawn) do in these assays?
ssDAF12 agonist: inactive; hgDAF-12 ag: inactive; SMARCA2 activ: inactive; DAX1 inh-1: inactive; DAX1 inh-2: 7.6; hcDAF-12 act: inactive; DAX1 inh confirm: 14; SF1 mutant ctr: 8.8

What do the screens show for `Nc1c(C(=O)Nc2ccc3c(c2)OCCO3)nnn1Cc1cccc(F)c1`?
ssDAF12 agonist: inactive; hgDAF-12 ag: inactive; SMARCA2 activ: inactive; DAX1 inh-1: inactive; DAX1 inh-2: 7.7; hcDAF-12 act: inactive; DAX1 inh confirm: 9.4; SF1 mutant ctr: 5.3

How did CC(C)(C)n1cnc2cc(NC(=O)c3cccs3)ccc21 do in these assays?
ssDAF12 agonist: inactive; hgDAF-12 ag: inactive; SMARCA2 activ: inactive; DAX1 inh-1: inactive; DAX1 inh-2: 5.6; hcDAF-12 act: inactive; DAX1 inh confirm: 8.6; SF1 mutant ctr: 5.9

How did CC(CCN1CCC(C(O)(c2ccccc2)c2ccccc2)CC1)Oc1ccc(C#N)c(F)c1 (stereo not drawn) do in these assays?
ssDAF12 agonist: inactive; hgDAF-12 ag: inactive; SMARCA2 activ: inactive; DAX1 inh-2: inactive; hcDAF-12 act: inactive

How did C/C(=N\NC(=O)c1ccc(O)cc1)c1ccc(NC(=O)Cc2ccccc2)cc1 do in these assays?
ssDAF12 agonist: inactive; hgDAF-12 ag: 12; SMARCA2 activ: inactive; DAX1 inh-1: inactive; DAX1 inh-2: 5.5; hcDAF-12 act: inactive; DAX1 inh confirm: inactive; SF1 mutant ctr: inactive

How did CCOc1ccc(-n2c(SCC(=O)Nc3ccc(S(=O)(=O)Nc4nccs4)cc3)nnc2-c2ccco2)cc1 do in these assays?
ssDAF12 agonist: inactive; hgDAF-12 ag: inactive; SMARCA2 activ: inactive; DAX1 inh-2: inactive; hcDAF-12 act: inactive

How did NC(=O)c1ccsc1NC(=O)c1cccs1 do in these assays?
ssDAF12 agonist: inactive; hgDAF-12 ag: inactive; SMARCA2 activ: inactive; DAX1 inh-1: inactive; DAX1 inh-2: inactive; hcDAF-12 act: inactive

How did CCC1(O)CC2CN(CCc3c([nH]c4ccccc34)C(C(=O)OC)(c3cc4c(cc3OC)N(C=O)C3C(O)(C(=O)OC)C(OC(C)=O)C5(CC)C=CCN6CCC43C65)C2)C1 (stereo not drawn) do in these assays?
ssDAF12 agonist: inactive; hgDAF-12 ag: inactive; SMARCA2 activ: inactive; DAX1 inh-1: inactive; DAX1 inh-2: 5.2; hcDAF-12 act: inactive; DAX1 inh confirm: 21; SF1 mutant ctr: inactive

How did Cc1ccc(-c2nc3ccccc3nc2-c2ccccc2)cc1 do in these assays?
ssDAF12 agonist: inactive; hgDAF-12 ag: inactive; SMARCA2 activ: inactive; DAX1 inh-1: inactive; DAX1 inh-2: inactive; hcDAF-12 act: inactive

Results for CC(=O)N1CCc2cc(S(=O)(=O)NC3CCN(C(=O)OCc4ccccc4)CC3)ccc21 ?
ssDAF12 agonist: inactive; hgDAF-12 ag: inactive; SMARCA2 activ: inactive; DAX1 inh-2: inactive; hcDAF-12 act: inactive

Results for COC(=O)c1cc2c(c3c4cc(F)ccc4n(S(=O)(=O)c4cccc(C)c4)c13)C(=O)N(c1ccc(OC)cc1)C2 ?
ssDAF12 agonist: inactive; hgDAF-12 ag: inactive; SMARCA2 activ: inactive; DAX1 inh-2: inactive; hcDAF-12 act: inactive

What do the screens show for `CC(=O)N1C[C@@H](CO)[C@@H]2C[C@H]1c1ccccc1N2C`?
ssDAF12 agonist: inactive; hgDAF-12 ag: inactive; SMARCA2 activ: inactive; DAX1 inh-2: inactive; hcDAF-12 act: inactive

How did COc1cccc(CNC(=O)Cn2c(-c3ccccc3)cc(C(C)=O)c2C)c1 do in these assays?
ssDAF12 agonist: inactive; hgDAF-12 ag: inactive; SMARCA2 activ: inactive; DAX1 inh-2: inactive; hcDAF-12 act: inactive

Screens (PubChem)
